Screening data from PubChem BioAssay.
This is a sample that favours compounds with a hit; in the whole collection about 1.2% have one here.
DUSP3 inh = DUSP3 (human) phosphatase inhibition; P51452; 290,000 tested, 0.52% active; inhibition, % at 13.3 µM; recombinant VHR phosphatase, pNPP absorbance; in the data active = inhibition above about 50%
Target sequence (P51452 whole entry, looked up): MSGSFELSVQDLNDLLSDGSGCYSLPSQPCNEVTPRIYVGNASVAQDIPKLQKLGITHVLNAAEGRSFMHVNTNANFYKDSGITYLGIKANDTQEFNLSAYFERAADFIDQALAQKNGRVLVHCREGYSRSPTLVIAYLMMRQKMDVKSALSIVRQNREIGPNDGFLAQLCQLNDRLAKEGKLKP
BioA inh = inhibitors of Mycobacterium tuberculosis BioA enzyme | purified M. tuberculosis BioA enzyme, plate reader | inhibition, % at 9.99 µM | 360,000 tested, 0.096% active | AID 602481; in the data active = inhibition above about 40%
Yp Topo-I inh = inhibitors of Yersinia pestis topoisomerase I | Y. pestis Topo-I cleavage product accumulation, plate reader | activity, % at 10 µM | 360,000 tested, 0.064% active; in the data active = activity above about 50%, passing the limit was not always enough
Vc quorum ag = quorum light induction in luxS cqsA deficient V. cholerae; V. cholerae BH1578 lux reporter, luminescence, 6 h; activation, % at 18.7 µM; 350,000 tested, 0.16% active; in the data active = activation mostly above about 9.7%, no sharp cut-off
TcdB inh = inhibitors of Clostridioides difficile toxin B glycohydrolase | P18177 | TcdB glycohydrolase enzymatic assay, plate reader | inhibition, % at 9.99 µM | 350,000 tested, 0.24% active | AID 652162; in the data active = inhibition above about 10%
PfHsp40 rescue = rescue of PfHsp40-mediated yeast toxicity. growth rescue, % at 12.5 µM. 340,000 tested, 0.68% active. S. cerevisiae expressing PfHsp40, growth rescue, ATP luminescence; in the data active = growth rescue above about 28%, passing the limit was not always enough;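 also: yeast W303a lacking pdr1 and pdr3 grown in galactose medium; growth measured after three days at 30 °C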
The depositor's hits bear a star; i = inactive; . = not tested or not shown; ! = a repeat was not active.

SMILES	DUSP3 inh	BioA inh	Yp Topo-I inh	Vc quorum ag	TcdB inh	PfHsp40 rescue
CCOC(=O)N1CCN(S(=O)(=O)c2cn(C)c(=O)n(C)c2=O)CC1	52*	-2	5	-1	0	14
O=C(NCc1cn(-c2ccccc2)nc1-c1ccccc1)c1cccc([N+](=O)[O-])c1	1	1	-13	i	2	-1
CCNC(=O)[C@H]1[C@H](CO)[C@H]2Cn3c(ccc(-c4cccnc4)c3=O)[C@H]2N1Cc1ccc2c(c1)OCO2	.	18	.	.	1	.
COc1cc2c(cc1OC)C(c1cccc(F)c1)CC(=O)N2 (stereo not drawn)	51*	3	-2	0	2	1
Cc1ccc(/C=C2/C(=O)c3ccc(C(=O)O)cc3C2=O)o1	2	.	-12	0	-1	45*
CCOc1ccc(N/N=C(/C#N)C(N)=O)cc1	16	0	-1	i	0	363*
CC(NC(=S)NCc1ccc(F)cc1)C12CC3CC(CC(C3)C1)C2 (stereo not drawn)	-1	.	-4	0	-1	157*
Cc1ccc(-n2nc(C(=O)O)nc2-c2ccccc2)cc1	-10	-2	-6	0	.	2
CCOc1ccc(CCNC(=O)c2c(C)noc2C)cc1OCC	.	0	2	0	3	43*
COc1cc2c(cc1OC)-c1cc3ccc4c(c3c[n+]1CC2)OCO4	-15	-24	-11	i	0	2
Clc1ccc(COC(Cn2ccnc2)c2ccc(Cl)cc2Cl)c(Cl)c1 (stereo not drawn)	9	-5	60*!	i	1	91*
CN(C(=O)CSC1=NCCS1)c1ccccc1	52*	1	5	1	.	0
Cc1ccccc1NC(=O)Nc1cc(S(N)(=O)=O)ccc1C	6	-1	7	0	1	-1
O=C(NCC1OCCCN1S(=O)(=O)c1cc(F)ccc1F)C(=O)NC1CCCCCC1 (stereo not drawn)	15	.	-1	0	1	0
Cc1cccc(Nc2nc(-c3ccc(O)cc3O)cs2)n1	9	-4	-14	i	1	121*
Cc1ccc(O)c(Nc2c3ccccc3nc3ccccc23)c1	52*	-3	-24	4	-4	0
C=CC(n1cncn1)C(O)(c1ccccc1)c1ccccc1 (stereo not drawn)	.	-1	6	0	0	146*
N#Cc1ccc(-c2nc3ccccc3c(=O)n2O)cc1	-1	.	8	i	1	20
COc1ccccc1/C=C1\SC(=S)N(CCC(=O)NNC(=O)c2ccccc2O)C1=O	21	-1	28	i	.	105*
COc1ccc(-c2noc(-c3csc([C@@H]4C[C@H](O)[C@@H](CO)O4)n3)n2)cc1OC	.	1	-4	1	1	.
CC(=O)C1=C(C)Nc2ncnn2C1c1ccc(O)cc1 (stereo not drawn)	58*	-5	12	i	1	-1
CC(C)c1ccc(O)c(NC(=S)NC(=O)c2cccnc2)c1	4	.	-4	0	1	0
COCC(=O)N1C[C@@H](C)[C@@H](OC)CN(C)C(=O)c2cc(NC(=O)c3ccccc3)ccc2OC[C@H]1C	.	-5	.	.	-10	.
CCOc1ccc(Oc2ccc(S(=O)(=O)N3CCOCC3)cc2NC(=O)C2=COCCO2)cc1	.	-2	62*	i	3	0
CNC(=O)COc1coc(CN2CCN(Cc3ccccc3)CC2)cc1=O	6	-1	-5	-1	3	-1
SMILES	DUSP3 inh	BioA inh	Yp Topo-I inh	Vc quorum ag	TcdB inh	PfHsp40 rescue
c1ccc(Nc2ccccc2Nc2ccccn2)nc1	22	.	3	i	-4	0
CC(C)c1csc(CN2CCN(Cc3ccc(F)c(F)c3)C(CCO)C2)n1 (stereo not drawn)	0	.	8	i	1	0
COc1cccc2cc(C(=O)Nc3ccccc3C)/c(=N/O)oc12	-2	5	4	i	1	1
O=C(Nc1ncccc1O)c1cccc(S(=O)(=O)N2CCCc3ccccc32)c1	.	.	9	-11	0	62*
CCc1ccc(NSc2ccccc2[N+](=O)[O-])cc1	-1	.	4	i	1	46*
COc1ccc(CN(C)c2ncnc(N)n2)cc1	43	-1	-2	17*	.	0
O=C(CN1C(=O)COc2ccccc21)NCC1CCCO1 (stereo not drawn)	2	-1	4	0	3	0
Cn1c(SCC(=O)c2ccccc2)nnc1C1COc2ccccc2O1 (stereo not drawn)	10	-1	8	0	1	3
CCn1c(=O)c(C(=O)NCc2ccc(OC)c(OC)c2)c(O)c2ccccc21	12	0	1	i	.	0
CC(C)NC(=O)Nc1ccc2c(c1)C(=O)N([C@@H](C)CO)C[C@H](C)[C@@H](CN(C)S(=O)(=O)c1ccc(F)cc1)OCCCC[C@@H](C)O2	.	2	.	.	2	.
CC(Nc1ccc(S(=O)(=O)N2CCN(C)CC2)cc1[N+](=O)[O-])c1ccccc1 (stereo not drawn)	.	1	27	i	2	1
O=C(Nc1ccc(-c2nc3ccccc3[nH]2)cc1)c1ccc2c(c1)OCO2	20	-1	11	i	1	0
CC(C)(C)OC(=O)NCCCCCNC(=O)c1nc[nH]c1C(=O)NCCCCCNC(=O)OC(C)(C)C	.	0	15	2	2	45*
CCOc1ccc(C(C)=O)cc1COC(=O)c1ccccc1C(=O)N(C)Cc1ccccc1	.	5	28	-6	1	96*
COc1ccc(N(CC(=O)N/N=C/c2cccc(OC)c2OC)S(=O)(=O)c2ccccc2)cc1	10	-1	23	0	0	.
CCOC(=O)Cc1csc(NC(=O)CSc2nnc(-c3ccncc3)o2)n1	53*	.	-1	0	1	3
C=CCn1c(NC(=O)c2ccc(C)cc2)nc2ccccc21	54*	-1	-11	0	0	-1
Cc1ccccc1C(=O)NNC(=S)NC(=O)c1cccnc1	-7	0	-2	-6	10	0
CC1=NN(c2ccc(C)cc2C)C(=O)C1C(c1ccccc1O)C1C(=O)N(c2ccc(C)cc2C)N=C1C (stereo not drawn)	3	-1	-1	0	.	0
Clc1ccc(-c2nc3ccc(Cl)cn3c2Cc2ccccc2)cc1	.	-1	19	0	13*	.
O=C1OCC/C1=C\c1ccc(O)cc1	49	0	0	i	21*	-1
COc1ccc(/C=N/N=C2/NC(=O)C(CC(=O)NC(N)=O)S2)cc1 (stereo not drawn)	22	-1	-3	i	11*	-1
Cc1nn(C)c(C)c1S(=O)(=O)N(CC(=O)NCCCN1CCC(C)CC1)c1ccc(C(C)C)cc1	56*	-2	3	0	3	1
Cc1ccc(-c2nn(C)c(=O)c3ccccc23)cc1CO	12	0	5	17*	.	0
Cc1ccc(C(=O)Cc2ccccc2)c(O)c1	.	-1	-2	-6	1	-2
